For 57 compounds, inhibition results are on record in PubChem BioAssay AID1259422 (The Scripps Research Institute Molecular Screening Center, 2018).

“And” between values parts separate entries of the source, which are not always exact repeats. Identical values can stand only once. The whole screen tested about 640,000 compounds, of which about 9,300 (1.5%) were called active. The entries come from a sample that favours actives as a whole. A number with no mark means an inactive call. Cut-off read from the data, not from the text of the source: active = inhibition above about 32%; inactive = the rest.

A short description of this test: TEAD-YAP interaction inhibition, primary screen, TEAD-YAP interaction inhibitor project, luminescence, HEK-TIYL cells (AID 1259422).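 Note: 0% = median of test compound wells and 100% = reference inhibitor wells.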 The conditions noted are these: TEAD-Gal4/YAP UAS-luciferase luminescence, at 9.12 µM, stronger effect = higher value.
As to `Cc1nc2sc(C(c3ccc([N+](=O)[O-])cc3)N3CC(C)CC(C)C3)c(O)n2n1` (configuration not stated), the inhibition (usually the relative decrease from the control value, in per cent) was 21.1%.
For `CCCCOc1ccc(NC(=O)C(C)Oc2ccc(OC)cc2)cc1` (configuration not stated) the value was 7.98%; for `COc1ccc(Nc2ncnc3ccc(Br)cc23)cc1`, 33.4% (active).
To `COc1cc(/C=C2/SC(=O)N(C)C2=O)cc(Br)c1OC` belongs -1.8%; to `COc1cccc(-n2c(SCC(=O)Nc3cccc(O)c3)nnc2-c2ccncc2)c1`, 1.48%.
To `CN(C(=O)Cn1nc2c3ccccc3nc(C3CC3)n2c1=O)C1CCCCC1` belongs -4.4%; to `Fc1ccc(CSc2nc(NCc3ccccc3)c3ccccc3n2)cc1`, -9.53%; to `CCOC(=O)c1cnc2c(C)c(C)ccc2c1NCCCN(C)C`, 81.7% (active).
Consider `Cc1cc(/C=C2\C(=N)N3N=C(S(C)(=O)=O)SC3=NC2=O)c(C)n1-c1ccc(F)cc1`, for which the inhibition is 4.07%.
Consider `CCOC(=O)C1(Cc2cccc(F)c2)CCN(CCO)CC1`, for which the inhibition was 2.96%.
In the case of `Cc1cc(Nc2ccc3c(c2)OCO3)nc(Nc2cccc(N(C)C)c2)n1`, the inhibition is 2.34%.
For `COc1ccc(NC(=O)Cc2c[nH]c3ccccc23)cc1Cl` the value was 4.42%; for `CCN(Cc1ccccc1)S(=O)(=O)c1cc(C(=O)Nc2cccc(C)c2)ccc1F`, 51.1% (active).
For `N#CC1(NS(=O)(=O)c2cc([N+](=O)[O-])ccc2Cl)CCCCC1` the value was -2.76%.
For `O=c1c2c(nc3n1CCCCC3)sc1c(O)cccc12` the value was 92.2% (active); for `COc1ccc(Cl)cc1S(=O)(=O)N1CCN(CC(=O)Nc2ccc(C(N)=O)cc2)CC1`, 3.37%; for `CNC(=O)c1ccc(Cl)c([N+](=O)[O-])c1`, 8.77%.
As to `O=C(CSCc1cc2cccc3c2n(c1=O)CCC3)NCc1ccncc1`, the inhibition is 8.05%.
To `N#Cc1c(NC(=O)c2cc([N+](=O)[O-])ccc2Cl)sc2c1CCC2` belongs 32.6% (active); to `Cc1cccc2nc(NC(=O)c3ccnn3C)sc12`, -7.31%; to `CCN1/C(=C/c2ccc3ccc(C)cc3[n+]2CC)Sc2ccccc21`, 87.4% (active).
Take `CSCCC(=O)Nc1nc2ccccc2[nH]1`: the inhibition is -12.9%.
To `COc1cc(C(=O)NC(c2ccccc2Cl)c2cc([N+](=O)[O-])c3cccnc3c2O)cc(OC)c1OC` (configuration not stated) belongs -0.41%.
For `COc1ccccc1C1C2=C(COC2=O)Nc2cc3c(cc21)OCO3` (configuration not stated) the value was 54% (active).
Take `CC(=O)C1=C(O)C(=O)N(c2ccc(C(=O)O)c(O)c2)C1c1ccccc1` (configuration not stated): the inhibition is 1.91%.
Consider `CC(C)Cn1c(-c2ccccc2)c[nH]c1=S`, for which the inhibition was 4.66%.
Take `CC1(C)CC(=O)c2cc3c(N)c(C(=O)Nc4ccccc4Cl)sc3nc2C1`: the inhibition is -21.4%.
On to `COc1ccccc1C1C(C(=O)N2CCCCC2)=C(C)Nc2nc3ccccc3n21` (configuration not stated), for which the inhibition is 1.41%.
For `COc1ccc(OC)c(C(=O)c2ccc(C(=O)NC3CC(C)(C)NC(C)(C)C3)cc2)c1` the value was 17.9%; for `COCCNC(=O)/C=C/c1ccc(Br)cc1`, -24.8%.
For `COC(=O)C1CCN(C(=O)c2ccc(Cl)c([N+](=O)[O-])c2)CC1` the value was 1.51%; for `CC(C)(CO)Nc1ncnc(N)c1[N+](=O)[O-]`, 50.6% (active).
To `O=c1oc2cc(Cl)ccc2n1C(c1ccccc1)(c1ccccc1)c1ccccc1` belongs -6.71%; to `CCCOCc1c[nH]c(=O)[nH]c1=O`, -4.81%; to `O=C(Nc1cc(Cl)cc(Cl)c1)c1cccs1`, -3.5%.
Take `CC(=O)c1cccc(-c2ccc(C(=O)NCCN3CCOCC3)s2)c1`: the inhibition is -17.5%.
For `O=C(O)CC1SC(=Nc2ccccc2)NC1=O` (configuration not stated), the inhibition is 4.55%.
For `O=C(CN1CCOCC1)NCC1(c2ccccc2)CCCC1` the value was 4.7%.
For `CS(=O)(=O)N(CC(O)Cn1c2ccccc2c2ccccc21)c1ccccc1I` (configuration not stated) the value was -12.3%.
For `CC(C)C(=O)Nc1ccc(-c2nc3ccccc3o2)cc1` the value was 44.5% (active); for `Clc1ccc(-n2ncc3c(NC4CCCCC4)ncnc32)cc1`, 10.8%; for `O=C1CSC(c2ccc(F)c(F)c2)N1c1ccc(Br)cc1` (configuration not stated), -4.77%.
Turning to `FC(F)(F)c1cccc(Nc2nccn3c(-c4ccc(N5CCOCC5)cc4)cnc23)c1`, the inhibition was 9.67%.
To `COc1cc(OC)cc(C(=O)Nc2cc(C(=O)Nc3ccc(OC)c(OC)c3)ccc2N2CC3CC(C2)c2cccc(=O)n2C3)c1` (configuration not stated) belongs -0.12%.
To `CCOC(=O)c1c(NC(=O)CN2CCCC2)sc(C)c1-c1ccccc1` belongs 4.43%.
On to `O=C(Nc1cccc2c1C(=O)c1ccccc1C2=O)c1ccc(F)cc1`, for which the inhibition was -2.6%.
For `CC12C=CC3(O1)C(C(=O)N(CC1CCCO1)C3C(=O)NC1CCCCC1)C2C(=O)Nc1ccc(Cl)c(Cl)c1` (configuration not stated) the value was 2.66%.
To `CCCCCCCCCc1ccc(OCCOCCOCCOCCOCCOCCOCCOCCOCCO)cc1` belongs 34.7% (active); to `CC(C)(C)C(=O)Nc1scc(-c2ccc(Br)cc2)c1C(=O)O`, 38.7% (active); to `CCCOC(=O)C1=C(C)NC2=C(C(=O)CC(C)(C)C2)C1c1cccs1` (configuration not stated), -1.04% and 6.64%.
`COc1ccc(/C=C2/N=C(c3cccc4ccccc34)OC2=O)c(OC)c1OC`: the inhibition is -1.88%.
On to `Cc1cccc(N2CC(O)=C(c3nc4ccccc4c(=O)[nH]3)C2=N)c1C`, for which the inhibition is 46.8% (active).
For `CCOC(=O)C1=C(C)NC2=C(C(=O)CC(c3ccccc3)C2)C1c1ccccn1` (configuration not stated) the value was 11.1% and 10.6%; for `CCOC(=O)c1c(NC(=O)CSc2nnc(CNC(=O)c3cccs3)n2-c2ccccc2OC)sc2c1CCCCC2`, 11.5%.
For `N#Cc1c(NC(=O)/C=C/c2cccc([N+](=O)[O-])c2)sc2c1CCCC2` the value was -1.55%; for `O=C(c1cccc2nc3ccccc3nc12)N1CCCCCC1`, -1.97%.
For `O=C(CN1C(=O)[C@H]2CCCN2C(=O)c2ccccc21)NCc1ccccc1F` the value was 2.44%.
